Bioassay records: PubChem, National Center for Advancing Translational Sciences (NCATS)
GRP78 ERSR act: induces the endoplasmic reticulum stress response in human glioma cells. 0.02% of 420,000 active. Potency, µM, most hits filed as activators. U87-MG GRP78 promoter luciferase reporter, 16 h; also: series mostly up to about 76 µM; nearly all actives have a fitted effect of over 35% in size
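Stably transfected U87-MG human glioma cells carrying a GRP78-based luminescent sensor were seeded at 1000 cells/well, pin-dosed with compounds and incubated 16 h. Luciferase reagent was then added, and end-point luminescence was read after 10 min at room temperature.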
ALOX12 inh: inhibitors of human 12S-lipoxygenase ALOX12. purified 12hLO, xylenol orange hydroperoxide absorbance. 1.1% of 580,000 active. P18054. Potency, µM (top dose mostly 108 µM), most hits filed as inhibitors
Target sequence (P18054 whole entry, looked up): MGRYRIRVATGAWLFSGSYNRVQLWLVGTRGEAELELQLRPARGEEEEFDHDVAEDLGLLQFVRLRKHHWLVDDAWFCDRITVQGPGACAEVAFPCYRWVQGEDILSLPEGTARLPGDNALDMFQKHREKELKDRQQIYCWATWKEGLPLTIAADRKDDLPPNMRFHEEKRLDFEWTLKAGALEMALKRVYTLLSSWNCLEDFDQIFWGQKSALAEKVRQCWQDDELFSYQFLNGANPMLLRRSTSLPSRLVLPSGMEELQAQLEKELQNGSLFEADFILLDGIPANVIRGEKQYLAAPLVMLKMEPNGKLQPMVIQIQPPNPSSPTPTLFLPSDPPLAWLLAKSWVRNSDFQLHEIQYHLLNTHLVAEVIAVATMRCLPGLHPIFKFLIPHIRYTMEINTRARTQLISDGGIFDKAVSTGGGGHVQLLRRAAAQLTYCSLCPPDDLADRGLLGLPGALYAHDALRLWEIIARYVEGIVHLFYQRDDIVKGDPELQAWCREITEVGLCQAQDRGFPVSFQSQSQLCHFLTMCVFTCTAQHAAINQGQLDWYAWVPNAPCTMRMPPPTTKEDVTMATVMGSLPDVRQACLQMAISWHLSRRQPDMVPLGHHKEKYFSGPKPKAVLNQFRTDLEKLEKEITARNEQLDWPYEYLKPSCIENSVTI
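Hydroperoxide product was detected by ferrous iron/xylenol orange as the 573 to 405 nm absorbance ratio. Arachidonic acid at 40 uM (final) was turned over for 30 min at room temperature by 150 nM human 12hLO, pH 7.0 Hepes buffer, after 15 min compound preincubation.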
VDR inhibitor: vitamin D3 receptor (human) inhibition | P11473 | VDR-SRC2-3 peptide fluorescence polarization, 2 h | Potency, µM, most hits filed as inhibitors | 0.93% of 400,000 active | AID 504847
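Two reagent solutions held at 4 deg C in the dark were dispensed, compounds pinned at 23 nl, and the mixture incubated 2 h at room temperature. Read-out: fluorescence polarization of VDR–SRC2-3 peptide binding.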
Sfp inh: Sfp phosphopantetheinyl transferase inhibition; Biochemical Sfp PPTase activity, qHTS; Q9F4F7; Potency, µM, actives largely listed as inhibitors; 3.5% of 310,000 active;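 also: the enzyme is Sfp with the accession as filed and its product quenches rhodamine fluorescence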
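Fluorescence-quenching assay: 15 nM Sfp-PPTase preincubated 15 min at room temperature with compound, then 5 uM rhodamine-CoA and 12.5 uM BHQ-2-labelled YbbR peptide added. Fluorescence (ex 525/em 598 nm) read at start and after 30 min; difference gives rate.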
G9a block: blocks human histone lysine methyltransferase G9a; 8.8% of 350,000 active; Potency, µM (doses to about 102 µM), usual class: inhibitors; Q96KQ7; G9a H3K9 monomethylation, AlphaScreen, 2 h; AID 504332; also: nearly all actives have a fitted effect of over 75% in size
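Compounds were preincubated with 20 nM G9a for 15 min, after which biotinylated H3K9 peptide (500 nM) and SAM (20 uM) started a 2 h room-temperature reaction. Monomethylated product was quantified by antibody-based AlphaScreen chemiluminescence.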
Numbers stand for hits; n = inactive; u = inconclusive; x = not tested or not shown; [ ] = remark or other dose. This is one part of a sample in which hits are shown more often than they occur. Calls follow the shape of the dose curve; as a rule, active = well fitted curve in the direction sought with a large enough effect; inconclusive = small, poorly fitted or top-dose-only effect, or another doubt; inactive = no such curve, though single readings can be large; an effect the other way counts as inactive or inconclusive.

SMILES	GRP78 ERSR act	ALOX12 inh	VDR inhibitor	Sfp inh	G9a block
CC(=O)NC1(C)CCN(Cc2cnc(-c3ccccc3OCc3ccccc3)s2)CC1	x	8.9µM	x	x	x
Cc1ccc(NCc2n[nH]c(=S)n2-c2ccccc2)c(C)c1	n	n	n	n	4µM
O=C(O)CCCCCN1C(=O)/C(=C/c2ccncc2)SC1=S	n	n	u	n	79µM
COc1ccc(-c2c(C)c3cc(OS(=O)(=O)c4ccccc4)ccc3oc2=O)cc1	x	n	x	x	x
CS(=O)(=O)C1=NN2C(=N)/C(=C\c3ccc(OC(=O)c4ccco4)cc3)C(=O)N=C2S1	n	n	n	n	45µM
CCc1ccc(OC(=O)c2cc(OC)c(OC)c(OC)c2)c(Br)c1	x	n	x	x	x
COc1cc(-c2n[nH]c(=S)n2-c2ccc(Br)cc2)cc(OC)c1OC	n	u	n	n	x
COC12CC(=O)C(C(C)=O)=C(O)C1(C)c1c(O)c(C)c(O)c(C(C)=O)c1O2 (stereo not given)	x	40µM	x	x	x
COc1ccccc1NC(=O)C(C)Sc1nc2ccccc2nc1C (stereo not given)	x	n	x	x	x
CSc1ccc(S(=O)(=O)NCC(=O)OC(C)C(=O)NCc2ccccc2)cc1[N+](=O)[O-] (stereo not given)	u	u	n	x	n
O=[N+]([O-])c1cc2c(c(CSc3nnc(Nc4ccccc4)s3)c1)OCOC2	n	n	n	n	3.55µM
CCOc1ccc(C(=O)NCc2ccco2)cc1OCC	n	n	n	n	n
O=C(O)c1ccc2c3n(nc2c1)-c1ccc(Cl)cc1CO3	n	n	n	n	50µM
Cc1ccc(C)c(N2CCN(S(=O)(=O)c3ccc4[nH]c5c(c4c3)CCCC5)CC2)c1	n	n	n	x	u
Cc1cccc(OC(C)C(=O)Nc2ccccc2C(=O)N2CCCCC2)c1 (stereo not given)	n	n	n	n	35µM
Cc1cc(=S)[nH]c2ccccc12	n	u	n	u	2.82µM
Cc1c(C)n(Cc2ccncc2)c2ncn3nc(-c4ccncc4)nc3c12	x	n	x	x	x
O=[N+]([O-])c1ccc(O)c(C2=NNC(c3ccccc3F)C2)c1 (stereo not given)	n	n	79µM	n	40µM
Cc1ccccc1C1=C/C(=C(\SS/C(C(=O)c2ccc(OCC(=O)O)c(Cl)c2Cl)=C2\C=C(c3ccccc3C)SS2)C(=O)c2ccc(OCC(=O)O)c(Cl)c2Cl)SS1	n	5.6µM	40µM	x	x
C#CCNC(=O)c1nc(-c2c(C)cccc2C)c2ccccn12	x	n	x	x	x
S=c1[nH]nc(CCSCc2ccccc2)n1-c1ccccc1	n	u	n	n	3.5µM
CCOC(=O)Nc1ccc2c(c1)N(C(=O)CN1CCN(C)CC1)c1ccccc1CC2	n	5.01µM	n	n	n[0.501 µM]
COC1CN(c2cccc(F)c2)C12CCN(C(=O)c1sc(C)nc1C)CC2 (stereo not given)	x	n	x	x	x
COc1ccccc1NC(=O)NC[C@H]1O[C@H](Cc2cc(-c3ccc(F)cc3)on2)CC[C@@H]1O	x	n	x	x	x
CC1CCc2onc(C(=O)Nc3ccc(Cl)cc3)c2C1 (stereo not given)	n	n	n	x	n
SMILES	GRP78 ERSR act	ALOX12 inh	VDR inhibitor	Sfp inh	G9a block
O=C(O)CN1C(=O)/C(=C\c2ccccc2OCc2ccc(Cl)cc2Cl)SC1=S	n	n	u	u	31.6µM
COC1(NC(=O)c2ccccc2)C(C)=CC(=O)C=C1C	n	n	n	n	45µM
COc1ccc(NC(=O)c2cccnc2)c([N+](=O)[O-])c1	n	n	n	n	n[12.7 µM]
CN(Cc1cccc(F)c1)C(=O)c1cc(-c2ccccc2)n[nH]1	x	n	x	x	x
CC1Cc2ccccc2N1C(=O)COC(=O)c1ccco1 (stereo not given)	n	n	x	x	x
COc1cccc(CN2CCN(C(=O)CC(C)C)CC2)c1	n	u	n	n	17.8µM
O=S(=O)(NCCc1ncc2ccccn12)c1ccccc1	x	n	x	x	x
ClCC1=Nc2cccc3cccc(c23)N1	x	x	x	63µM	u
CNC(=O)c1nn(CC(=O)NCCc2ccc(F)cc2)c(=O)c2ccccc12	x	n	x	x	x
COc1ccc(OC)c(/C=c2\sc3nc(-c4cccs4)nn3c2=O)c1	n	n	n	n	11µM
COc1ccc(N=C2C(=O)Nc3ccc(C)c(Br)c32)cc1	n	n	u	n	11µM
CCN(CC)c1ccc(/C=N/NC(=O)c2cc(C)nc3ccccc23)cc1	n	u	n	n	n
Cc1ccc(S(=O)(=O)N2CCN(CC(=O)NC(=O)NC(C)(C)C)CC2)cc1C	x	n	x	x	x
CN(CC(=O)Nc1ccc(F)c(F)c1F)C(=O)CCc1nc2sc3c(c2c(=O)[nH]1)CCCC3	n	18µM	n	x	50µM
CCC(=O)Nc1nnc(-c2ccco2)o1	n	u	n	n	22µM
CC1CCN(CCCOc2ccc(OCc3ccccc3)cc2)CC1	n	u	n	n	40µM
CCCCCCCCC1=NCCc2c1[nH]c1ccccc21	n	n	u	56µM	45µM
O=C(Nc1ccc(C23CC4CC(CC(C4)C2)C3)cc1)c1ccc(Cl)cc1Cl	x	n	x	x	x
Cc1ccc(C)c(OCCCC(=O)O)c1	n	n	n	n	n
Cc1occc1-c1nnc(SCC(=O)N2CCOCC2)n1Cc1ccco1	n	n	n	89µM	n
CC(NC(=O)CCc1ccco1)C1CCCO1 (stereo not given)	x	n	x	x	x
CNC(=O)/C(C#N)=C\c1ccc(CNS(=O)(=O)c2ccc(Cl)cc2)o1	n	44.7µM	u	n	u
O=C(Nc1ccc(Cl)cc1F)c1ccccc1OCC1CCCO1 (stereo not given)	x	n	x	x	x
CC1CCC(NC(=O)c2cc(C3CC3)nc3ccccc23)CC1 (stereo not given)	x	n	x	x	x
O=C(c1ccccc1)N1CCC(N2C(=O)C(OCC3CC3)C23CCCCC3)CC1 (stereo not given)	x	n	x	x	x
SMILES	GRP78 ERSR act	ALOX12 inh	VDR inhibitor	Sfp inh	G9a block
Cc1nc2ccc(N=NC3=C(O)CCCC3=O)cc2s1	n	u	n	n	40µM
O=C(O)[C@@H](c1ccccc1)N1Cc2ccccc2C1=O	n	39.8µM	n	28.2µM	39.8µM
O=C(NC1CCCC1)C(c1ccncc1)N(Cc1ccccc1)C(=O)c1ccc(-c2ccccc2)[nH]1 (stereo not given)	n	n	n	18µM	n
CN(CCc1ccccn1)S(=O)(=O)c1ccccc1F	n	n	n	n	44.7µM
Cc1ccccc1-c1cc(C(=O)NCc2cccc(Br)c2)n(CC2CC(c3cccnc3)=NO2)n1 (stereo not given)	n	40µM	n	x	x
Cc1ccc(/C=N/N2CCN(Cc3ccccc3)CC2)cc1	n	n	n	n	u
CC1CCC(NC(=O)CN2C(=O)C(C)(C)c3cc(S(=O)(=O)N4CCC(C)CC4)ccc32)CC1 (stereo not given)	x	n	x	x	x
